The whole screen tested about 2,300 compounds, of which about 300 (13%) were called active. These entries were drawn from the full list. Unmarked numbers belong to inactive results.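 Rule for the calls: active = mean inhibition of the replicates above the hit cutoff set in the primary screen (cut at about 17% in these data); inactive = the rest.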
Each molecule was assayed against Sialate O-acetylesterase (Homo sapiens) (UniProt Q9HAT2) (assay: human SIAE inhibitors, retest, confirmation, biochemical, fluorescence polarization, FP-Rh probe, triplicate (AID 1117263;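 note: 0% = SIAE with DMSO and probe and 100% = probe without SIAE; inhibitors lower polarization as more probe stays unbound to SIAE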)). Details: SIAE FP-Rh activity-based probe, at 9.66 µM, active compounds read high.
Sequence of Sialate O-acetylesterase (Homo sapiens) (Q9HAT2 whole entry, looked up): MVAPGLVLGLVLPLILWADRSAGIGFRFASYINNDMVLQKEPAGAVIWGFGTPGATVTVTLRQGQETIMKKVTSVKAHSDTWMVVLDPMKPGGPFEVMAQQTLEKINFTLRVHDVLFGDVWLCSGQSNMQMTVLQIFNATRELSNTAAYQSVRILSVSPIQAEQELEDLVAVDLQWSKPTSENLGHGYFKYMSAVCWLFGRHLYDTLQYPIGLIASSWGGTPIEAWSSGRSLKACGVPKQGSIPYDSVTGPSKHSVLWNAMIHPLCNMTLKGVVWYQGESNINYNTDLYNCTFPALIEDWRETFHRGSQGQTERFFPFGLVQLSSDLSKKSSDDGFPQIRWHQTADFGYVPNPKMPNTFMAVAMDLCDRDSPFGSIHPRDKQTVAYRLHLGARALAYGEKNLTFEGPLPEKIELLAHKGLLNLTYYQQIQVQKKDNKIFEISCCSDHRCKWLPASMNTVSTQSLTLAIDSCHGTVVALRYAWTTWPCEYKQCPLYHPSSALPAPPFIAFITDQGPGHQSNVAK

| Compound | inhibition |
| --- | --- |
| c1ccc2[nH]c(-c3nc4ccccc4[nH]3)nc2c1 | 5.66% |
| CC(C)/C=N/NC(=O)c1cc(Br)ccc1O | 4.2% |
| Cc1ccc(C(=O)N/C(=C/c2ccc(-c3cccc([N+](=O)[O-])c3)o2)C(=O)NCCCN(C)C)cc1 | 0.77% |
| CCOC(=O)C1=C(C)N=C2c3ccccc3C(=O)C2C1c1ccc(Br)cc1 (centres undefined) | 7.01% |
| Cc1ccc(Nc2nc(-c3ccc(O)cc3O)cs2)nc1 | 9.2% |
| Cc1[nH]c2ccccc2c1C(=O)CSCC(=O)O | -9.03% |
| CC1(C)C/C(=C(/C#N)C(N)=O)CCO1 | -3.01% |
| CNC(=S)NNC(=O)c1oc2nc(-c3ccccc3)cc(-c3ccco3)c2c1N | 3.72% |
| CCOC(=O)C1Sc2[nH]c(=O)sc2C(c2ccc(Cl)cc2)C1C(=O)OCC (centres undefined) | 5.84% |
| CC(C)c1cc(N=O)cc(C(C)C)c1O | -26.2% |
| Oc1ccccc1C1=NN(c2ccccc2)C(c2ccccc2)C1 (centres undefined) | 6.69% |
| O=C(NNc1c2ccccc2nc2ccccc12)c1cc2ccccc2cc1O | 13.8% |
| CCOc1ccc(Nc2nc(Cc3nnc(SCC(=O)c4ccc(C)cc4)o3)cs2)cc1 | 5.41% |
| Oc1ccc2ccc3cccc[n+]3c2c1 | 4.67% |
| O=C(Nc1cccc(Cc2ccccc2)c1)Nc1ccc2nc([C@@H]3O[C@H](CO)[C@@H](O)[C@H](O)[C@H]3O)[nH]c2c1 | 10.5% |
| CCOC(=O)c1c(C)nn(-c2ncccc2NC(=O)CCC(=O)O)c1C | -3.52% |
| C/C=C/c1ccc(OCC(=O)OCC(=O)Nc2c(C)nn(-c3ccccc3)c2C)c(OC)c1 | 3.24% |
| C[C@@H]1O[C@@H](OC[C@H]2O[C@@H](Oc3c(-c4ccc(O)cc4)oc4cc(O)cc(O)c4c3=O)[C@H](O)[C@@H](O)[C@@H]2O)[C@H](O)[C@H](O)[C@H]1O | 6.07% |
| CC(=O)Nc1ccc(Nc2cc(C)nc(Nc3ccc(NC(C)=O)cc3)n2)cc1 | 4.83% |
| Cc1cc2ccccn2c1C(=O)c1cccc(F)c1 | -0.9% |
| Cc1cc2ccccc2n1CCNC(=O)COc1ccc2ccccc2c1 | 9.71% |
| CC(=O)Nc1cccc([N+](=O)[O-])c1 | 1.2% |

| Compound | inhibition |
| --- | --- |
| O=C1CCCC(O)=C1N=Nc1ccc(S(=O)(=O)N2CCOCC2)cc1 | 3.36% |
| COc1ccc(/C=N/NC(=O)c2ccncc2)cc1CN1CCCc2ccccc21 | 22.8% (active) |
| CCOC(=O)/C(N=Nc1cc(C(=O)O)cc(C(=O)O)c1)=C(\O)CCl | 2.21% |
| O=C(NC(=S)Nc1ccc(NC(=O)c2cccs2)cc1)c1ccc([N+](=O)[O-])cc1 | 15.2% |
| Cc1ccc(OCC(=O)Nc2ccc(-c3nnc(-c4ccco4)o3)cc2)cc1 | -15.4% |
| Cc1nc2cc(NCc3cccs3)ccc2n1C | -2.47% |
| Cc1nc(-c2ccc(Cl)cc2)sc1C(=O)NN | -2.12% |
| CCOc1ccc(Cn2c(SCCCCC#N)nc3c2c(=O)n(C)c(=O)n3C)cc1OCC | 3.27% |
| Oc1ccc(CNc2ccccc2O)cc1 | -1.96% |
| COc1ccc(-c2csc(Nc3ccc(O)cc3)n2)cc1 | 2.15% |
| COc1ccc(-c2cc(C(=O)NC(Cc3c[nH]c4ccccc34)C(=O)O)c(C)o2)cc1OC (centres undefined) | 10.6% |
| CCOC(=O)N1CCN(C(=O)CSc2ccc(Cl)cc2)CC1 | -2.01% |
| Nc1ncnc2c1ncn2[C@@H]1O[C@H](C(=O)NCC(F)(F)F)[C@@H](O)[C@H]1O | 44.1% (active) |
| CCOc1ccc(Nc2nc(Cc3nnc(SCC(=O)NC4CCCC4)n3C)cs2)cc1 | 5.78% |
| CN1c2ccc(C=O)c3c(C=O)ccc(c23)N(C)C1(C)C | 4.27% |
| COC(=O)C(C)Sc1ccc2nnc(-c3cccc(F)c3)n2n1 (centres undefined) | -0.98% |
| CC(C)(O)C#Cc1ccc(C(=O)N2CCC(C(N)=O)(N3CCCCC3)CC2)cc1 | 2.82% |
| NS(=O)(=O)c1ccc(NC(=O)COC(=O)c2c3c(nc4ccccc24)/C(=C\c2ccc4c(c2)OCO4)CCC3)cc1 | -152% |
| Cc1nc2ccc(C(=O)N3CCSCC3)cc2s1 | -7.27% |
| Cn1c(NN)nc2sc3c(c2c1=O)CCC3 | 11.8% |
| COc1cc(/C=N\Nc2nc(-c3cccs3)c(NC(C)=O)s2)ccc1O | 13.2% |
| CCOc1ccccc1Nc1ccc(C(=O)O)cc1[N+](=O)[O-] | -0.47% |

| Compound | inhibition |
| --- | --- |
| CC(NS(=O)(=O)c1ccc(Cl)cc1)C(=O)Nc1ccc2c(c1)OCCO2 (centres undefined) | -0.44% |
| S=C(Nc1ccc(Br)cc1)NC1CCN(Cc2ccccc2)CC1 | 2.28% |
| Cc1ccnc(NS(=O)(=O)c2ccc(NC(=O)c3ccc(S(=O)(=O)N4CCOCC4)cc3)cc2)n1 | 1.77% |
| Cc1cccc(C2c3c(n(C)c(=O)n(C)c3=O)N=C3c4ccccc4C(=O)C32)c1 (centres undefined) | -3.19% |
| COc1ccc(OC)c(CN2CCN(C(=O)CNC(=O)c3cc(C)cc(C)c3)CC2)c1 | -0.63% |
| CCN(CC)CCCC(C)n1c2nc(=O)[nH]c(=O)c-2nc2cc(Cl)ccc21 (centres undefined) | 25.5% (active) |
| O=C(O)c1ccccc1N=N/C(=N/Nc1cc(S(=O)(=O)O)ccc1O)c1ccccc1 | 9.57% |
| Cc1ccc(C2Nc3cccc4cccc(c34)N2)cc1 | 7.48% |
| COc1ccc(Cc2nc3ccc(C(=O)N4CCC(N(C)C)C4)cc3o2)cc1 (centres undefined) | -0.71% |
| CC(C)CCNC(=O)C1CCCN(S(=O)(=O)c2ccc(F)cc2)C1 (centres undefined) | 1.12% |
| COc1ccc(C2C(C(C)=O)=C(O)C(=O)N2CCc2c[nH]c3ccccc23)cc1 (centres undefined) | 0.13% |
| COc1ccc(N2CCN(c3ccc([N+](=O)[O-])nc3)CC2)cc1 | 8% |
| CC(=O)CSc1nnc(CSc2ncccn2)n1C1CCCCC1 | -1.2% |
| COc1cc(C(=O)Nn2c(O)c(C3=c4ccccc4=NC3=O)sc2=S)ccc1O | 34.8% (active) |
| O=C(N/N=C/c1sc(N2CCCCC2)nc1-c1cccs1)c1cccnc1 | 16.6% |
| COc1ccc2[nH]c(=S)cc(C)c2c1 | -5.42% |
| CCn1c(=O)n(CC)c2cc(N3CCCC3)c(NC(=O)c3ccccc3Br)cc21 | 2.42% |
| CCN(C(=O)COC(=O)C1CCN(S(=O)(=O)c2ccc(C)c(C)c2)CC1)C1CCS(=O)(=O)C1 (centres undefined) | 2.26% |
| CCOC(=O)C1=C(c2ccccc2)O/C(=C(/C(=O)OC)C(F)(F)F)S1 | -7.25% |
| Oc1ccc(N=Cc2sc3ccccc3c2Cl)cc1 | -0.14% |
| COc1ccccc1/C=C/C=N/NC(=O)CN1CCN(Cc2ccccc2)CC1 | -1.91% |
| NNc1nc2c(Cl)cccc2s1 | 5.82% |

| Compound | inhibition |
| --- | --- |
| Cc1ccc(N=C2NC(=O)/C(=C/C=C/c3ccco3)S2)cc1C | -34.3% |
| O=C(Nc1ccccc1N1CCCC1)c1ccc(F)c(S(=O)(=O)N2CCOCC2)c1 | -3.75% |
| COc1ccc(CCNc2ncnc3nc[nH]c23)cc1OC | -2.94% |
| O=C1CCN(C(=S)NCCc2ccccc2)CC1 | -3.6% |
| NNC(=O)c1oc2nc(-c3ccccc3)cc(-c3ccco3)c2c1N | 56% (active) |
| CCOC(=O)C(=O)C1C(=O)Nc2ccccc21 (centres undefined) | 6.34% |
| CCC(C)c1ccc(O)c(/C=N/O)c1 (centres undefined) | 8.65% |
| COC(=O)C1=C(NC(=O)C(C)(C)C)CCS1 | 0.95% |
| CCCCn1c(N)c(N(CC(C)C)C(=O)CSc2ccc([N+](=O)[O-])cc2)c(=O)[nH]c1=O | 4.78% |
| COc1ccc(C2OCC3(CO2)SC(=O)NC3=O)cc1OC (centres undefined) | -9.1% |
| O=C(N/N=C/c1ccc(O)c2ccccc12)c1cccnc1 | -1.25% |
| C=CCN1C(=O)[C@@H](CC(=O)NCC2CCCCC2)[C@]2(C(=O)OC)CCCCC=C12 | 4.13% |
| CCn1c(SC)nc(O)c(C(c2ccc(OC)c(O)c2)c2c(O)nc(SC)n(CC)c2=O)c1=O | -4.61% |
| O=C(CC[C@H]1O[C@@H](n2ccc(=O)[nH]c2=O)[C@H](O)[C@@H]1O)N[C@H](Cc1ccccc1)C(=O)NCCCN1CCCC1=O | 32.5% (active) |
| CC(=O)Nc1ccc(S(=O)(=O)Nc2ccc(N3CCCCC3)cc2)cc1 | 4.68% |
| O=C(CSc1ccc(-c2ccco2)nn1)Nc1cccc(F)c1 | 0.25% |
| O=c1[nH]n(-c2ccc([N+](=O)[O-])cc2)c(=O)c2ccccc12 | 19% (active) |
| Nc1ccc2nc3c(=O)[nH]c(=S)[nH]c3nc2c1 | 32.7% (active) |
| COCCOC(=O)c1sc(=S)n(CCOC)c1N | 9.71% |
| CNC(=S)N/N=C/c1cn(Cc2ccc(C)cc2)c2ccccc12 | 9.36% |
| Cc1cccc(C)c1NC(=O)CN(C)C(=O)CCC(=O)c1ccccc1 | -0.52% |
| Oc1ccc(/C=N/N(Cc2ccccc2)c2ccccc2)cc1 | 9.47% |

| Compound | inhibition |
| --- | --- |
| O=C(NN=C1CCC(=NNC(=O)c2cccnc2)CC1)c1cccnc1 | 6.57% |
| CN(C)c1ccc(N/C=C/C(=O)C(F)(F)F)cc1 | 2.35% |
| Oc1ccc(N=Cc2c(O)ccc3ccccc23)cc1 | -1.4% |
| COc1cccc(/C=N/Nc2cc(C)nc(-c3ccccc3O)n2)c1O | -14.6% |
| O=C1CC(c2ccccc2)=NN1c1ccc([N+](=O)[O-])cc1 | -0.43% |
| CC(C)=CCCC1(C)C=Cc2c(ccc3c2[nH]c2cc(O)c(C)cc23)O1 (centres undefined) | 2.11% |
| CCOc1cc(N2CCOCC2)c(OCC)cc1NC(=O)COc1cccc2cccnc12 | 8.9% |
| CC1CCCCC1NC(=O)/C(C#N)=C/C=C/c1ccccc1[N+](=O)[O-] (centres undefined) | -0.36% |
| O=C(O)Cc1sc(-c2ccccc2)nc1-c1cccs1 | -3.2% |
| CCCCC[C@H](C)N1C[C@@H](COCc2ccccc2)Oc2cc(N3CC[C@@H](N(C)C)C3)ccc2S1(=O)=O | 23.2% (active) |
| Oc1ccc(C2Nc3cccc4cccc(c34)N2)cc1 | 29.6% (active) |
| S=C(NCCCc1cnc[nH]1)NCCCN(Cc1ccc(Cl)c(Cl)c1)c1ccc(Br)cn1 | 30.6% (active) |
| CN(Cc1ccc(C(F)(F)F)cc1)C(=O)[C@H]1O[C@@H](n2cnc3c(N)ncnc32)[C@H](O)[C@@H]1O | 68.3% (active) |
| Cn1cccc1/C=N/NC(=O)CNc1cccc2ccccc12 | 5.62% |
| CN(CC(=O)Nc1cccc(F)c1)CC(=O)Nc1cccc([N+](=O)[O-])c1 | 1.24% |
| COc1ccc(NC(=O)/C(N=Nc2cccc(S(=O)(=O)Nc3ccc(SC(F)F)cc3)c2)=C(\C)O)cc1 | -11.2% |
| CNS(=O)(=O)c1ccc2c(c1)[nH]c(=S)n2C | 8.04% |
| CCOc1ccc(NC(=O)C/C(C)=N/NC(=O)Cc2cccs2)cc1 | 4.73% |
| Cc1ccc(/C=N/NC(=O)c2cc3ccccc3cc2O)o1 | 3.65% |
| Cc1ccc(NC(=S)NCCN2CCOCC2)cc1 | 2.38% |
| COc1ccc2nc(Nc3nc4cc5c(cc4s3)OCCO5)sc2c1 | 0.67% |

— PubChem BioAssay AID1117263 (The Scripps Research Institute Molecular Screening Center, 2014)
